# AID504770: growth inhibition of E. coli YBA685, primary screen, V. cholerae RctB inhibitors; E. coli YBA685 rctB-dependent plasmid, OD600 growth, 3 h; hits give low values; z-score (test concentration not listed); actives 0.27% (n = 130,000); in the data active means z-score below about -2, passing the limit was not always enough
# MbtI inh: MbtI salicylate synthase inhibitors, primary screen, biochemical, fluorescence intensity. P9WFX0. purified MbtI enzyme, fluorescence intensity read-out. inhibition, % (test concentration not listed). actives 0.89% (n = 100,000). AID 493033, 2011; in the data active means inhibition mostly above about 56%, no sharp cut-off; inactive means mostly below about 77%
# Polio RdRp inh: poliovirus RdRp elongation inhibitors, primary screen, biochemical, fluorescence polarization, total intensity; Genome polyprotein (Poliovirus type 1 (strain Mahoney)), P03300; poliovirus polymerase elongation; hits give low values; % elongation, % (compound at 16.7 µg/mL); actives 0.66% (n = 150,000); AID 588519, 2011; in the data active means % elongation below about 90%
# Target sequence (P03300 1749-2209 limits assumed): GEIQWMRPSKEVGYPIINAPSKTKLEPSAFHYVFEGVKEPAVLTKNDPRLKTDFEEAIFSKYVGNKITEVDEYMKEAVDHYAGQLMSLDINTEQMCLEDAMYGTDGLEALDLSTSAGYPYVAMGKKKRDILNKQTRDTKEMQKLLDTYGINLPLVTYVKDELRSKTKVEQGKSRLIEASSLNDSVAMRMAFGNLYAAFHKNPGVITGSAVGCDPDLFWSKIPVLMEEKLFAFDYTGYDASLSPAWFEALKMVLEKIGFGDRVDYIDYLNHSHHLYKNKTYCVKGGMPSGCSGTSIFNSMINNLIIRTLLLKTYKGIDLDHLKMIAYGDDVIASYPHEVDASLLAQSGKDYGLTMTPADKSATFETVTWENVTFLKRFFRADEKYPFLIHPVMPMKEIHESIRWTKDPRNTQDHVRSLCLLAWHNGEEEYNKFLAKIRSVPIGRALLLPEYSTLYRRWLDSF
# MenB inh: M. tuberculosis MenB inhibitors, primary screen, biochemical, absorbance; MenB enzyme assay, absorbance read-out; inhibition, % (concentration not given with the values); actives 0.43% (n = 100,000); in the data active means inhibition above about 21%, passing the limit was not always enough
# Starred values were filed as active, the others as inactive; / = not tested or not shown. Hits are enriched below; roughly 1.4% of the tested compounds scored in any of these assays.
SMILES,AID504770,MbtI inh,Polio RdRp inh,MenB inh
COC(=O)C1C(=O)NC(S)=C(C#N)C1c1ccccc1Cl (stereo not drawn),-0.25,86.8*,106.0,-12.5
COC(=O)C(F)C(=O)OC,0.8,-0.6,88.0*,10.8
CCC(C(=O)N1CCCC1)n1nc(C)c2sc3ccccc3c2c1=O (stereo not drawn),-1.45,7.7,102.0,7.2
c1cnc(Oc2ccc(-n3cccc3)cc2)nc1,0.05,/,/,/
N#CSC1C=CS(=O)(=O)C1 (stereo not drawn),-4.8*,/,/,/
CCOC(=O)c1c(NC(=O)c2cc(-c3ccc(OC)cc3)on2)sc(C)c1C,/,/,84.0*,/
O=C1C=CC(=O)N1c1ccc(C2CCCCC2)cc1,-0.2,/,/,/
CCn1c(=O)c2sccc2n2c(CCCC(=O)N3CCN(c4ccc(OC)cc4)CC3)nnc12,/,/,49.0*,/
COc1ccc(CC(=O)Nc2sc3c(c2C(=O)Nc2ccc(C)cc2)CCCCC3)cc1,/,/,89.0*,/
COc1cc(NCCCC(C)N)c2ncccc2c1 (stereo not drawn),-0.1,4.5,35.0*,-9.2
CCC(c1nnc(SCC(=O)NCCc2ccc(Cl)cc2Cl)o1)N(C)C (stereo not drawn),-0.3,78.6*,101.0,-16.5
CCOc1ccccc1C1C(C#N)=C(SC)NC(=O)C1C(=O)OC (stereo not drawn),0.7,/,/,/
CC(C)(C)C(=O)Nc1cc(C(F)(F)F)cc(C(F)(F)F)c1,-0.55,/,/,/
COc1ccc(CC(=O)Nc2ccc(-c3nnc4n3CCCCC4)cc2)cc1,-0.7,-11.2,106.0,-11.4
N#CC(C#N)=Cc1c(Cl)nc2sccn12,-1.35,-7.8,67.0*,-105.3
CS(=O)(=NS(=O)(=O)c1ccccc1)c1ccccc1 (stereo not drawn),-0.85,-7.5,98.0,-2.8
O=C1NCCCc2nc(N3CCCCC3)sc21,0.3,/,101.0,13.0
COc1ccc(NS(=O)(=O)c2ccc3oc(SC)nc3c2)cc1,0,91.8*,82.0*,-47.7
CC(C)(C)c1ccc(NC(=O)c2cnccn2)cc1,-0.5,-9.4,106.0,11.7
CN1/C(=C2/SC(=S)N(N)C2=O)Sc2ccccc21,0,7.8,101.0,6.8
Cc1cc(C)nc(SCC(=O)c2c(N)no[n+]2[O-])n1,-1.7,/,109.0,26.1
CCS(=O)c1ccccc1C(=O)NCc1ccc(F)cc1 (stereo not drawn),0,86.5*,99.0,4.0
COc1ccc(Cc2nn3c(Cc4ccccc4)nnc3s2)cc1,0.2,93.1*,96.0,-37.0
O=C(Cc1coc2cc(O)ccc12)OCc1ccccc1C(F)(F)F,-0.15,-7.6,100.0,-16.9
CC(C)NC(=O)c1ccc(-c2ccc(F)cc2)o1,1.4,90.3,101.0,30.3*
SMILES,AID504770,MbtI inh,Polio RdRp inh,MenB inh
COC(=O)C1C(c2ccccc2)C(C(=O)OCc2ccccc2)C1c1ccccc1 (stereo not drawn),-0.9,/,112.0,-10.2
CC(=O)c1ccc(N2CCN(C(=O)Nc3cn(CC(C)C)c(=O)c4ccccc34)CC2)cc1,/,/,76.0*,/
O=C(c1ccccn1)c1conc1-c1c(Cl)cccc1Cl,-1.2,/,/,/
CC(=O)NC1=CC(=O)c2nonc2C1=O,-9.25*,47.3,/,/
CCN(CC)S(=O)(=O)c1ccc(Cl)c(C(=O)Oc2ccc(C)c(C)c2)c1,0.2,3.5,45.0*,-35.7
CCOC(=O)Cc1csc(SCC(=O)NC)n1,0.15,-5.2,106.0,-1.5
CCOC(=O)C1CCCN(C(=O)CSc2ccc(NC(C)=O)cc2)C1 (stereo not drawn),1.55,66.6*,100.0,0.0
Cn1ccnc1C1(O)CCNCC1,-0.85,2.6,100.0,-29.4
O=C1C=CC(=O)N1c1ccccc1,-7.05*,99.0*,102.0,-2.7
O=C(Cc1ccccc1)NC1CCCCC1NC(=O)Cc1ccccc1 (stereo not drawn),-0.15,/,103.0,3.1
O=S(=O)(Nc1ncccn1)c1ccccc1,-0.6,-8.0,101.0,0.2
O=C(/C=C/c1ccc(Cl)cc1Cl)NCc1cccnc1,0.65,1.9,106.0,/
CCN1CCN(CCCNC(=O)c2cc3cc4ccc(Cl)cc4nc3o2)CC1,-2.3*,81.5,102.0,-14.0
COc1ccc(F)cc1S(=O)(=O)Nc1cccc(-c2ccc(N3CCCCCC3)nn2)c1,/,/,110.0,/
O=[n+]1c(CO)c(CO)n([O-])c2ccccc21,-8.7*,8.3,101.0,11.3
O=c1[nH]c(NCCO)nc2ccccc12,-1.75,91.1,105.0,-13.1
NC(=O)C1=CN(C(=O)Nc2ccc(Cl)cc2)CCC1C(F)(F)F (stereo not drawn),1,-10.8,102.0,-7.3
O=C(c1ccc(Cl)nc1)N1CCN(C(c2ccccc2)c2ccccc2)CC1,0.35,-3.7,106.0,-16.8
CN1CC(=O)NC(=O)C1,-0.15,31.6,84.0*,-3.8
O=C(O)C1CSC(c2ccncc2)=N1 (stereo not drawn),0.85,16.6,101.0,90.1*
CN(C)c1ccc(NC(=S)N=P(c2ccncc2)(N(C)C)N(C)C)cc1,1.4,80.8*,101.0,-31.8
NC1CCc2cc(O)c(O)cc2C1 (stereo not drawn),/,92.5*,98.0,/
CCN1CSC(=S)N(Cc2ccccc2)C1,-2.85*,0.4,101.0,-57.8
CC1CCN(S(=O)(=O)c2ccc(C(=O)NCc3ccco3)cc2)CC1,-0.3,/,89.0*,-14.2
N/C(=N/O)c1ccccc1N,-1.55,26.5,102.0,41.8*
SMILES,AID504770,MbtI inh,Polio RdRp inh,MenB inh
O=c1[nH]c(NCCO)c(I)c(=O)[nH]1,-1.2,68.1*,/,/
N#C/C(=C(/O)CSc1nc2ccccc2o1)c1nc2ccccc2[nH]1,0.2,-3.0,111.0,-2.4
O=C(NCc1ccccc1)c1ccccc1OCc1nnc(-c2ccc(Cl)cc2)o1,-2.8,-18.4,102.0,-13.5
CC(C)C(NS(=O)(=O)c1ccccc1)C(C)C,-0.8,-16.7,105.0,-11.5
Cc1[nH]n(-c2ccc(Cl)cc2)c(=O)c1C=O,-0.3,70.9*,100.0,5.4
CCN(CC)S(=O)(=O)c1cccc(-n2sc3ccccc3c2=O)c1,0.4,100.4*,108.0,-19.1
c1ccc2c(c1)N(CN1CCCC1)CC21OCCO1,-1.45,2.7,102.0,4.4
O=C(NCCc1ccccc1)c1cnn2ccccc12,-0.95,/,/,/
NNC(=O)Cn1ccc(C(F)(F)F)n1,1.2,-3.8,114.0,-5.4
N#CC(=S)Nc1ccc(F)cc1,-1.95,6.8,85.0*,-9.0
N#CC(C#N)=Cc1cc2c(cc1Br)OCO2,0.85,85.7,70.0*,-42.7
O=C(CC1Oc2ccccc2NC1=O)NCc1cccnc1 (stereo not drawn),0.6,0.2,102.0,3.6
O=C1NN(c2ccccc2)C(=O)/C1=C/c1ccc(Br)cc1,-0.3,/,98.0,79.4*
